# Bioassay records from PubChem.
# AmpC inh det – inhibitors of E. coli AmpC beta-lactamase with detergent | purified AmpC, nitrocefin hydrolysis with detergent | Potency, µM (titrated, usually from 28.7 µM) | hit rate 0.09% among 71,000 | AID 584; active = well fitted curve in the direction sought with a large enough effect; inconclusive = small, poorly fitted or top-dose-only effect
# Target sequence (P00811 whole entry, looked up): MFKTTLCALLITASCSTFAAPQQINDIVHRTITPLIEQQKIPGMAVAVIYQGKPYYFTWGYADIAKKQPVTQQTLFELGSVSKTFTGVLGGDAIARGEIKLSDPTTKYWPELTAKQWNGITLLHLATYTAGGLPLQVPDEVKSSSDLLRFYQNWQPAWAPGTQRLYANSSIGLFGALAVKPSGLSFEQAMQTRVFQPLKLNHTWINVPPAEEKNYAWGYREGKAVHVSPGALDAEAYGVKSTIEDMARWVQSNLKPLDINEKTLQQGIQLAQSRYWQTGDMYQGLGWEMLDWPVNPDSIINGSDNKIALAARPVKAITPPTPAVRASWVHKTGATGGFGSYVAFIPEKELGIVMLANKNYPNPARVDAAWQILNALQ
#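 E. coli AmpC (5.3 nM) in 20 mM phosphate pH 7.0 with 0.01% Triton X-100, preincubated 15 min RT with compound; nitrocefin (2 uL of 800 uM stock) hydrolysis followed by 480 nm absorbance every 20 s over 4 min.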
# Prx2 Sm inh – inhibitors of Schistosoma mansoni peroxiredoxin 2 | Potency, µM | hit rate 0.07% among 65,000 | S. mansoni Prx2 activity coupled to TGR/GSH (TGR is thioredoxin glutathione reductase), NADPH fluorescence loss, qHTS
#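 Activity is read as the drop in NADPH fluorescence (365/450 nm), recorded every 30 sec for 8 min after H2O2 addition. Prx2 is coupled to TGR-driven NADPH oxidation through glutathione, in phosphate buffer pH 7.4.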
# AmpC inh no det – blocks E. coli AmpC beta-lactamase in absence of detergent | P00811 | AmpC nitrocefin hydrolysis, absorbance 480 nm, no detergent | Potency, µM (highest dose often 28.7 µM) | hit rate 1.8% among 71,000
#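 AmpC, 20 mM phosphate pH 7.0; 15 min cpd preinc, RT; start with nitrocefin (800 uM stock); A480 kinetic read, 20 s intervals, 4 min. No-enzyme wells = negative control.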
# Anthrax LT inh – blocks cellular internalization of anthrax lethal toxin; Cells, anthrax lethal toxin internalization, FRET ratio (460/530); Potency, µM (top dose mostly 40 µM), most hits filed as inhibitors; hit rate 0.67% among 70,000; also: nearly all actives have a fitted effect of over 50% in size
# A number is an active result; 0 = inactive; ? = inconclusive; - = no result shown; ! = repeats disagree; [ ] = remark or other dose. An excerpt weighted towards active compounds, which were near 2.6% of everything screened. Unless noted, calls follow the shape of the full dose curve.
SMILES,AmpC inh det,Prx2 Sm inh,AmpC inh no det,Anthrax LT inh
c1ccc(B2OC[C@@H]3OB(c4ccccc4)O[C@H]([C@@H]4COB(c5ccccc5)O4)[C@@H]3O2)cc1,1.58µM,0,0[5.75 µM],0[8 µM]
CC1CN(C(=O)Nc2ccc3snnc3c2)c2ccccc21 (stereo not given),0,0,2µM,?
COc1ccc(NC(=O)NCCCN2CCCC2=O)cc1,0,0,3.98µM[single pt active],0
Cc1ccccc1OCc1nc(-c2ccc(NC(=O)c3ccco3)cc2)no1,0,0,0,?
CC1=CC(C)(C)N(C(=O)CN2C(=O)c3ccccc3C2=O)c2ccccc21,0,-,0,6.3µM
Cc1nc2cnc(N(C)C)nc2n(CCC#N)c1=O,0,0,0,0
COc1ccccc1S(=O)Cc1ccc(C(=O)NC2CCCC2)o1 (stereo not given),0,0,4µM[single pt active],0
O=C(NCCN1C(=O)C2C3C=CC(C3)C2C1=O)Nc1ccccc1 (stereo not given),0,0,3.98µM[single pt active],0
COc1ccccc1CNc1nc(-c2ccc3c(c2)OCO3)nc2ccccc12,0,0,?,13µM
CCOC(=O)N1CCN(S(=O)(=O)c2ccc(C)c(C)c2C)CC1,0,0,0,0
CC(C)CNC(=O)c1noc2c1CCCC2,0,0,3.98µM[single pt active],0
COc1cc(OC)cc(OCC(O)Cn2ccnc2C)c1 (stereo not given),0,0,0,0
CCOC(=O)c1c(NC(=O)c2cccs2)sc2c1CCCC2,0,-,0,0
OC[C@@H]1O[C@@H](n2cnc3c(Nc4ccccc4)ncnc32)[C@@H](O)[C@H]1O,0,0,0,?
COc1ccccc1N1CCN(c2cc(=O)n(-c3ccc(Cl)cc3)c(=O)[nH]2)CC1,0,0,0,0
CC1(C)[C@@H]2CC[C@]1(C)[C@@H](OC(=O)/C=C\c1ccccc1)C2,0[5.75 µM],0,0[5.75 µM],?
OCCN1CCN(c2ncnc3c2sc2nc(N4CCOCC4)c4c(c23)CCC4)CC1,0,0,0,10µM
COc1ccc(C(=O)CSc2nnc(-c3cc4ccccc4cc3O)n2Cc2ccco2)cc1,0,0,10µM,?
Nc1ccc(-c2ccc(N)c(O)c2)cc1O,0,-,0.79µM,?
O=C1CCc2cc(S(=O)(=O)NC(Cc3ccccc3)C(=O)NCC3CCCO3)ccc2N1 (stereo not given),0,0,4µM[single pt active],0
C=CCSc1nnc(NC(=O)CSc2nc3ccccc3o2)s1,0,0,10µM[single pt active],0
CC(=O)OC(C(=O)c1ccccc1)c1ccccc1 (stereo not given),0,-,0,0
CC(C)OC(=O)c1nnc(Cc2ccc(F)cc2)o1,0,0,0,0
COc1ccc(N2CCN(C(=O)c3cc4c(-c5ccc(Cl)cc5)nn(C)c4s3)CC2)cc1,0,0,4µM[single pt active],?
CN(C)c1ccc(NC(=O)c2ccc(COc3cccc(Cl)c3)o2)cc1,0,0,0,10µM
SMILES,AmpC inh det,Prx2 Sm inh,AmpC inh no det,Anthrax LT inh
CS(=O)(=O)Nc1cccc(-c2nc(Nc3ccc(F)cc3)c3ccccc3n2)c1,0,0,0,10µM
CC(C)=CCC/C(C)=C/CO/N=C1/C[C@@H](O)[C@@H](O)[C@@H]2[C@@H]3C(=O)N(C[C@@H]4CCCO4)C(=O)[C@H]3CC[C@H]12,-,-,-,0[8 µM]
C[C@@H](C(=O)Nc1ccc2ccccc2c1)[C@H]1C[C@]1(C)[C@H](NC(=O)OCc1ccccc1)c1ccccc1,0,0,7.9µM,?
COc1ncc2nc(-c3cn(C)c4ccccc34)c(=O)n(-c3ccccc3)c2n1,0,0,0,?
CC1(C)S[C@@H]2[C@H](NC(=O)Cc3ccccc3)C(=O)N2[C@@H]1C(=O)O,0[5.75 µM],0,0[5.75 µM],0[8 µM]
Cc1onc(-c2c(Cl)cccc2Cl)c1C(=O)N[C@H]1C(=O)N2[C@H]1SC(C)(C)[C@H]2C(=O)O,0.0025µM,0,0.0016µM,0[3.58 µM]
O=C1[C@H]2[C@H]3[C@H](O)[C@H](O)C/C(=N/OCc4ccccc4)[C@H]3CC[C@@H]2C(=O)N1Cc1ccc2c(c1)OCO2,-,-,-,0[8 µM]
COc1cc2c(cc1OC)-c1nnc(-c3cccs3)n1C(C)(C)C2,0,0,4µM[single pt active],0
COc1ccccc1CNc1nc(-c2ccc(N(C)C)cc2)nc2ccccc12,0,0,0,?
COc1ccc2[nH]cc(CCNc3ccnc(-c4ccccc4C)n3)c2c1,0,0,0,?
O=C(Nc1nnc(COc2ccccc2)s1)c1ccco1,0,0,0,0
O=C1c2ccccc2C(Nc2ccc3c(c2)OCCO3)N1c1ccccn1 (stereo not given),0,0,0,?
CC(=O)[C@H](CC(C)C)NC(=O)[C@@H](CC(C)C)NC(=O)[C@H](CC(C)C)NC(=O)OCc1ccccc1,0,0,0,?
Cc1ccc2c(c1)-c1c(cnn1CC(=O)O)CO2,0,0,0,0
CCOc1ccc(S(=O)(=O)n2c(C)nc3ccccc32)cc1,0,0,4µM[single pt active],0
COC(=O)C1=C(C)Nc2ccc(C)cc2S1,0,0,4µM[single pt active],0
Cc1nc2ccccc2c2oc(C(=O)N3CCN(C(=O)c4ccco4)CC3)cc12,0,0,0,0
O=C(NCCN1C(=O)C2C3C=CC(C3)C2C1=O)Nc1ccccc1O (stereo not given),0,0,4µM[single pt active],0
CCOC(=O)c1c(NC(=O)Cc2cccs2)sc2c1CCCC2,0,0,?,12.6µM
CCOC(=O)CN1c2ccccc2NC(=O)CC1C (stereo not given),0,0,4µM[single pt active],0
N#CCSc1nc2scc(-c3cccs3)c2c(=O)n1CCc1ccccc1,0,0,7.9µM,0
O=C(Cc1ccccc1)Nc1nc(-c2cccs2)cs1,0,0,?,?
Cc1nnc(NC(=O)CCCCCN2C(=O)C3C4C=CC(C4)C3C2=O)s1 (stereo not given),0,-,3.98µM[single pt active],0
COc1cccc(-c2nccc(NCCc3c[nH]c4ccc(OC)cc34)n2)c1,0,0,0,12.6µM
Cc1onc(-c2c(F)cccc2Cl)c1C(=O)N[C@@H]1C(=O)N2[C@H]1SC(C)(C)[C@H]2C(=O)O,0.04µM,0,0.025µM,?
SMILES,AmpC inh det,Prx2 Sm inh,AmpC inh no det,Anthrax LT inh
CC(C)C[C@H](N)c1nnc(S(=O)(=O)Cc2ccc(F)cc2)o1,2.5µM,0,2.5µM,?
OCCN1CCN(C(c2cccs2)c2ccc3cccnc3c2O)CC1 (stereo not given),0,0,13µM,?
CS(=O)(=O)N1CCC2(CC1)CN(c1cccc(-c3ccccc3)c1)C2,0,0,0,?
N[C@H](Cn1cc(I)c(=O)[nH]c1=O)C(=O)O,0,0,0,?
CCOC(=O)N1CCC(NC(=O)Cn2nc(Cc3ccncc3)c3ccccc3c2=O)CC1,0,0,4µM[single pt active],0
COC(=O)CN1C(=O)COc2ccc(Cl)cc21,0,0,4µM[single pt active],0
CC(C)=NO[C@@H](C)CN1CCCc2nc(C)c(C)cc21,-,-,-,0[8 µM]
CC(C)[C@@]1(NC(=O)[C@H]2C[C@H]3c4cccc5[nH]cc(c45)C[C@@H]3N(C)C2)O[C@]2(O)[C@H]3CCCN3C(=O)[C@H](Cc3ccccc3)N2C1=O,0,0,0,?
O=C(O)Cn1c(=O)oc2cc(S(=O)(=O)N3CCOCC3)ccc21,0,0,0,0
O=C(Cn1c(=O)oc2cc(S(=O)(=O)N3CCCC3)ccc21)Nc1ccc(C(F)(F)F)cc1,0,0,10µM[single pt active],0
c1cncc(CNc2ncncc2-c2ccoc2)c1,0,0,0,0
O=C(Nc1ccc2c(c1)OCO2)C1COc2ccccc2O1 (stereo not given),0,-,0,0
